{
  "source": "PubChem BioAssay (NCI)",
  "note": "The panel holds about 83,000 compounds, 20% with a hit somewhere; the sample as a whole holds those more often.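 Method: cells in 96-well plates; compound added at one concentration; 48 h incubation; percent growth measured; values under 10 scored active.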 A number with no mark means an inactive call. Calls of active or inactive are those of the source. *1 amine or outer side, *2 acyl side, *3 side chain or, on linkers, in order; H or OH if unused. Where a SMILES comes first, the peptide text is derived from it. Bridges are numbered along the chain shown (N, C = ends). Roman numbers before positions name the chains, in order. [ ]: non-standard residue; d: D form. Actinocin(1to9) = Cc1c2oc3c(C)ccc(C(=O)[*:2])c3nc-2c(C(=O)[*:1])c(N)c1=O; NMeV = CN[CH](C(=O)O)C(C)C; Sar = CNCC(=O)O",
  "data": [
    {"tested_on": "LOX IMVI melanoma", "assay": "NCI-60 one-dose screen, 48 h (100 = growth as untreated, 0 = no growth, -100 = all killed)", "conditions": "10 µM", "description": "Growth inhibition of the LOX IMVI human tumor cell line is measured as a screen for anti-cancer activity. Cells are grown in 96 well plates and exposed to the test compound for 48 hours. Compounds are tested at a single concentration, which is 10^-5 M for most compounds. The reported endpoint is percent growth (GI% or GIPRCNT), where numbers from 0 - 100% represent growth inhibition, and numbers from -100% - 0 represent cell death. For example, a value of 40 represents 60% growth inhibition. A value of 0 means no net growth occurred over the course of the experiment. A value of -40 indicates 40% of cells at the beginning of the experiment died by the end of the experiment. A value of -100 means all cells are dead at the end of the experiment.\nNCI-60 Human Tumor Cell Lines Screen was performed using the standard one-dose NCI protocol, which is described in more detail at https://dtp.cancer.gov/discovery_development/nci-60/default.htm.\nCompounds with GIPRCNT values below 10 were considered active. Activity score was based on GIPRCNT using the following formula: […]\nScore is 0 for GIPRCNT values of 100 or above, 50 for GIPRCNT values of 0, and 100 for GIPRCNT values of -100.", "values": [
      {"smiles": "Cc1cc(C(=C2C=CC(=Nc3ccccc3)C=C2)c2ccc(Nc3ccccc3)cc2)ccc1N", "growth": "-93.8% (active)"},
      {"smiles": "Cc1cc(N/N=C/c2ccccn2)nc2ccccc12", "growth": "4.97% (active)"},
      {"smiles": "NC(=Nc1nc(-c2ccccn2)cc2ccccc12)c1ccccn1", "growth": "-5.24% (active)"},
      {"smiles": "O/N=C1\\c2ccccc2-c2ccc(F)cc21", "growth": "96.6%"},
      {"smiles": "COc1cc(NC(=O)C2=C(C)NC(C)=C(C(=O)Nc3cc(OC)c(Cl)cc3OC)C2c2cccc([N+](=O)[O-])c2)c(OC)cc1Cl", "growth": "22.8%"},
      {"smiles": "CN(C)c1ccc(C(=C2C=CC(=[N+](C)C)C=C2)c2ccc(N(C)C)cc2)cc1", "growth": "-70.2% (active)"},
      {"smiles": "CCCCCCCCCCCC[n+]1ccc(CCCCCCCCC)cc1", "growth": "-94.6% (active)"},
      {"smiles": "CCCN(CCC)C(=O)c1ccc(C)cc1", "growth": "95.4%"},
      {"smiles": "S=c1[nH]c2cc(Cl)ccc2s1", "growth": "97.6%"},
      {"smiles": "CCOC(=O)C1=NN(c2ccccc2)C(=O)/C1=C\\N1C(=O)/C(=C/c2cccc(O)c2)SC1=S", "growth": "88%"},
      {"smiles": "COc1ccc2c(c1)c(CC(=O)O)c(C)n2C(=O)c1ccc(Cl)cc1", "growth": "90.9%"},
      {"smiles": "Cc1cc(=O)oc2cc(O)cc(O)c12", "growth": "97.9%"},
      {"smiles": "O=C(Cc1ccccc1)C(F)(F)F", "growth": "96.5%"},
      {"smiles": "O=C1C=Cc2ccccc2/C1=C/c1nc(-c2ccccc2)oc1O", "growth": "84.8%"},
      {"smiles": "CCC(C)C1NC(=O)C(NC(=O)c2c3nc4c(C(=O)NC5C(=O)NC(C(C)CC)C(=O)N6CCCC6C(=O)N(C)CC(=O)N(C)C(C(C)C)C(=O)OC5C)ccc(C)c4oc-3c(C)c(=O)c2N)C(C)OC(=O)C(C(C)C)N(C)C(=O)CN(C)C(=O)C2CCCN2C1=O", "note": "(stereo not given) (I: TIP[Sar][NMeV] / II: TIP[Sar][NMeV]; ester I:1-I:C, II:1-II:C; linker I:N-II:N via Actinocin(1to9); configuration not given here)", "growth": "0.241% (active)"},
      {"smiles": "COC(=O)c1ccc(=O)c2nc3/c(=C/O)c(O)cc(=O)c3[nH]c12", "growth": "19%"},
      {"smiles": "CC[n+]1ccc(Nc2ccc(NC(=O)c3ccc(Nc4cc[n+](CC)c5ccc([N+](=O)[O-])cc45)cc3)cc2)cc1", "growth": "85.7%"},
      {"smiles": "O=C(c1ccccc1)C(Br)C(Br)c1ccccc1", "note": "(stereo not given)", "growth": "-55.3% (active)"},
      {"smiles": "O=C1/C(=C/c2ccccc2)CCC/C1=C\\c1ccccc1", "growth": "28.8%"},
      {"smiles": "CC/C(=C(/CC)c1ccc(O)cc1)c1ccc(O)cc1", "growth": "65.2%"},
      {"smiles": "CCC(C)(O)Cc1ccc(Cl)cc1", "note": "(stereo not given)", "growth": "103%"},
      {"smiles": "Oc1ccc2c(c1)CCc1ccccc1-2", "growth": "107%"},
      {"smiles": "O=C(CBr)c1ccc(OC(=O)c2ccccc2)cc1", "growth": "73.3%"},
      {"smiles": "CN(C)c1ccc2cc3c(cc2c1)Oc1ccccc1N3.[Cl][Zn][Cl]", "growth": "32%"},
      {"smiles": "Fc1ccc(NCCS)cc1", "growth": "91.7%"},
      {"smiles": "CC1=CC(=O)C=CC1(C)C(Cl)(Cl)Cl", "note": "(stereo not given)", "growth": "93%"},
      {"smiles": "CCOc1ccc(C(CN2CCOCC2)C(C)=O)cc1OC", "note": "(stereo not given)", "growth": "68.9%"},
      {"smiles": "CCC[CH2][Sn]1([CH2]CCC)[O]C2C(CO)OC(n3ccc(N)nc3=O)C2[O]1", "note": "(stereo not given)", "growth": "-57% (active)"},
      {"smiles": "Oc1ccc(Nc2ccc3ccccc3c2)cc1", "growth": "40.9%"},
      {"smiles": "Cc1ccc(N2C(=O)C=CC2=O)cc1", "growth": "97.7%"},
      {"smiles": "O=C1C=CC(O)=CC1=P(c1ccccc1)(c1ccccc1)c1ccccc1", "growth": "94.7%"},
      {"smiles": "Cc1ccc(Nc2ccc(O)c3c2C(=O)c2c(O)ccc(Nc4ccc(C)cc4)c2C3=O)cc1", "growth": "96.9%"},
      {"smiles": "CCCCCCCCCCCCCCCCCC1=NCCCN1CCO", "growth": "96.4%"},
      {"smiles": "Oc1c(Cl)cc(Cl)cc1C=NCC1CCC(CN=Cc2cc(Cl)cc(Cl)c2O)CC1", "note": "(stereo not given)", "growth": "69.6%"},
      {"smiles": "CCN1CCCC(Nc2cc(C)nc(/N=C(/N)Nc3ccc(Cl)c(Cl)c3)n2)C1", "note": "(stereo not given)", "growth": "-61.5% (active)"},
      {"smiles": "CCCCCCCCCCCC[N+]1(CCCCCCCCCCCC)CCCC(C)C1", "note": "(stereo not given)", "growth": "-80% (active)"},
      {"smiles": "CC1(C)OCC(COC(c2ccccc2)(c2ccccc2)c2ccccc2)O1", "note": "(stereo not given)", "growth": "89.1%"},
      {"smiles": "CCOC(=O)NC(/C=C/c1ccccc1)NC(=O)OCC", "growth": "99.8%"},
      {"smiles": "CC1(O)CCCCCC1", "growth": "94.2%"},
      {"smiles": "CCc1oc2ccccc2c1C(=O)c1cc(Br)c(O)c(Br)c1", "growth": "62.3%"}
    ]}
  ]
}
